Test results from PubChem BioAssay (NCI).
This is part of a sample that, as a whole, favours compounds with a hit. Of some 83,000 tested, about 20% had one in any assay.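 For each line, cells grew in 96-well plates with the test compound present at a single concentration for 48 hours.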 Unmarked numbers belong to inactive results. Calls of active or inactive are those of the source. Rule for the calls: active = growth percent below 10; inactive = the rest.

How the values were obtained:
Assay in all cases: NCI-60 one-dose screen, 48 h (100 = growth as untreated, 0 = no growth, -100 = all killed)
Settings in all cases: 10 µM unless noted
HCT-15 colon = tested on: HCT-15 colon
HT29 colon = tested on: HT29 colon
SNB-75 CNS = tested on: SNB-75 CNS
SNB-19 CNS = tested on: SNB-19 CNS
U251 CNS = tested on: U251 CNS
PC-3 prostate = tested on: PC-3 prostate
UACC-62 melanoma = tested on: UACC-62 melanoma
LOX IMVI melanoma = tested on: LOX IMVI melanoma
SK-MEL-28 melanoma = tested on: SK-MEL-28 melanoma
SK-MEL-2 melanoma = tested on: SK-MEL-2 melanoma
EKVX NSCLC = tested on: EKVX NSCLC
UO-31 renal = tested on: UO-31 renal
TK-10 renal = tested on: TK-10 renal
ACHN renal = tested on: ACHN renal
A498 renal = tested on: A498 renal
CCRF-CEM leukemia = tested on: CCRF-CEM leukemia
CAKI-1 renal = tested on: CAKI-1 renal
MOLT-4 leukemia = tested on: MOLT-4 leukemia
SN12C renal = tested on: SN12C renal

Structure (SMILES)	growth (HCT-15 colon)	growth (HT29 colon)	growth (SNB-75 CNS)	growth (SNB-19 CNS)	growth (U251 CNS)	growth (PC-3 prostate)	growth (UACC-62 melanoma)	growth (LOX IMVI melanoma)	growth (SK-MEL-28 melanoma)	growth (SK-MEL-2 melanoma)	growth (EKVX NSCLC)	growth (UO-31 renal)	growth (TK-10 renal)	growth (ACHN renal)	growth (A498 renal)	growth (CCRF-CEM leukemia)	growth (CAKI-1 renal)	growth (MOLT-4 leukemia)	growth (SN12C renal)
CSc1ccc(-c2ccccc(=O)c2O)cc1	26.9%	25.7%	34.6%	17.5%	9.54% (active)	30.9%	-23% (active)	9.8% (active)	26.9%	15.2%	11.5%	-17.8% (active)	33.4%	6.58% (active)	36.2%	3.72% (active)	–	–	–
CNC(=O)c1cc(Oc2ccc(NC(=O)Nc3ccc(Cl)c(OC(F)(F)F)c3)c(F)c2)ccn1	28.8%	14%	83%	30.3%	32.3%	22.1%	5.13% (active)	17.2%	13.7%	14.4%	26.2%	23%	37.3%	28.2%	36.9%	30.1%	45.8%	20.2%	–
O=c1cc(/C(=C2/C=CC=N2)c2ccc[nH]2)c2cc(Cl)ccc2o1	35.1%	47.9%	24.6%	25.7%	14.4%	38.9%	42.9%	34.3%	61.8%	62.4%	44.8%	41%	63%	48%	10.8%	28.3%	55.7%	7.2% (active)	–
O=C(Nc1ccc(Cl)cc1)c1cc2cc(F)ccc2cc1O	13.1%	72.5%	18.7%	21.3%	5.79% (active)	9.4% (active)	10.9%	17.8%	12.1%	6.39% (active)	17%	12.6%	17.7%	3.91% (active)	-43.4% (active)	15.6%	12%	7.89% (active)	–
CCc1nnc(CNc2ccc(Cl)cc2)o1	100%	95.1%	82.7%	106%	98.2%	95.1%	93.7%	91.2%	100%	–	91.3%	73.7%	114%	86.8%	106%	114%	89.9%	89.7%	95.8%
N#CN1CCC[C@H]1C(=O)N1CCc2c(-c3[nH]nc4ncccc34)cccc21	7.65% (active)	-53.9% (active)	-16% (active)	17.1%	-27.6% (active)	21.6%	7.64% (active)	4.55% (active)	24.6%	3.74% (active)	14.6%	2.24% (active)	-15.6% (active)	6.01% (active)	-36.5% (active)	17.5%	-32.8% (active)	7.28% (active)	–
O=c1cc(CSc2nnc(-c3ccc(F)cc3)o2)c2ccc3ccccc3c2o1	98.4%	95%	98.3%	101%	102%	92.5%	93.5%	87.7%	110%	87%	88.7%	77.7%	102%	96.7%	94.6%	112%	91.1%	95.9%	–
COc1cc2c(cc1-c1c(C)noc1C)ncc1nc(C3CCC(F)(F)CC3)n([C@H](C)COC(F)F)c12	16.8%	17.3%	37%	47.7%	46.8%	33.1%	17.8%	14.8%	54.4%	–	48.1%	25.3%	27.1%	37.5%	-22.8% (active)	50.3%	35.4%	48.9%	51%
COc1cc(-c2nn(C)nc2-c2cc3ccccc3s2)cc(OC)c1OC	16.9%	-1.21% (active)	48.1%	26.7%	20.9%	21.9%	26%	38.3%	57.6%	–	43.6%	40.4%	65%	43.2%	1.32% (active)	17.5%	43.6%	11.7%	42.3%
C=C(C)C1CC(O)C2(C)CCCC3C2C1CC(C)C3(C)CC/C(C)=C/C(O)C1CCC(=O)c2c(OC)cc(OC)cc21 (configuration not stated)	30.7%	46.6%	38.3%	56.5%	35.9%	20.9%	36.5%	22.5%	49.6%	65.8%	–	47.6%	55.6%	41.1%	9.01% (active)	25.7%	48.5%	–	59.2%
N#CN1CC[C@H](C(=O)Nc2cc3cc(C(N)=O)ccc3cn2)C1	3.81% (active)	-31.2% (active)	-28.4% (active)	7.87% (active)	-2.5% (active)	2.76% (active)	-34.5% (active)	4.7% (active)	-9.92% (active)	-64.3% (active)	2.35% (active)	17.7%	-17.7% (active)	6.51% (active)	-34.4% (active)	–	11.9%	-18.1% (active)	–
COc1cc(-c2nc3ccccc3[nH]2)ccc1OCC(=O)N=Nc1c(O)[nH]c2ccc(Cl)cc12	77.4%	-59% (active)	-88.4% (active)	-93.1% (active)	-95% (active)	-73% (active)	-64.3% (active)	-97.1% (active)	-65.4% (active)	-47.4% (active)	–	104%	-7.25% (active)	31.4%	81.8%	-46.7% (active)	-66.4% (active)	-45.1% (active)	-73.4% (active)
O=S(=O)(Nc1ccc(NS(=O)(=O)c2ccccc2)c(Cl)c1)c1ccccc1	110%	107%	84.9%	112%	105%	88.7%	88.8%	106%	107%	–	106%	88.7%	100%	105%	113%	92%	92.4%	79%	102%
O=C(Cc1ccc(/C=C/C(=O)c2ncc[nH]2)cc1)Nc1ccc(F)cc1	5.31% (active)	3.91% (active)	20.4%	14.2%	8.1% (active)	32.9%	40.5%	2.77% (active)	87.2%	79.1%	34.8%	17.2%	35.9%	46.4%	66.9%	2.63% (active)	–	14.7%	–
O=c1cc(CSc2nnc(SCc3cc(=O)oc4c3ccc3ccccc34)o2)c2ccc3ccccc3c2o1	104%	97%	93%	107%	97.2%	89.9%	99.6%	88.7%	109%	87.8%	94.7%	81.2%	98.8%	102%	98.9%	105%	97.4%	98%	–
COc1ccc(C2C(C#N)=C(N)Oc3n[nH]c(-c4cccs4)c32)cc1I (configuration not stated)	81.4%	98.4%	77.9%	87.1%	90.6%	85.8%	79.1%	89%	108%	101%	96%	81.8%	99.7%	98.5%	77.4%	76.3%	–	74.9%	–
